Compound activity: PubChem BioAssay, National Center for Advancing Translational Sciences (NCATS)
Only some compounds are listed: those with a hit (about 7.6% of all), similar ones and a draw of the others.
RORg inh: qHTS for inhibitors of ROR gamma transcriptional activity. Nuclear receptor ROR-gamma (Mus musculus), P51450. Drosophila S2 Gal4-RORgamma UAS-luciferase reporter, 20 h. Potency, µM (series often up to 53.6 µM), most hits filed as inhibitors. actives 5.4% (n = 310,000). AID 2551, 2010; further: nearly all actives have a fitted effect of over 60% in size
Target sequence (P51450 whole entry, looked up, the tested form may be a part): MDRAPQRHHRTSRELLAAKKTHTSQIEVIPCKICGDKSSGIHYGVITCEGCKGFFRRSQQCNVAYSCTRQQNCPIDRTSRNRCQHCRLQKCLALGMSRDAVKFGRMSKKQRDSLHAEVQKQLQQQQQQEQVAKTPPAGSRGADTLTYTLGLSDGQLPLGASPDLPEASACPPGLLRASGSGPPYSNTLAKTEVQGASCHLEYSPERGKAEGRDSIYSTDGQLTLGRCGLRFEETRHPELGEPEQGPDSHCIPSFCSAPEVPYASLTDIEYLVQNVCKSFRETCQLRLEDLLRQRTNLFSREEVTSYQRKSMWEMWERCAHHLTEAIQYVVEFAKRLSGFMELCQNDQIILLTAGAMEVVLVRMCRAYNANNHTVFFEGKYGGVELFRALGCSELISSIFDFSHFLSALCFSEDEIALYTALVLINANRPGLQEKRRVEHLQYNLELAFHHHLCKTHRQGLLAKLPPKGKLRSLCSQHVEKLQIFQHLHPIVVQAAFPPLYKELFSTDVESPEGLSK
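Drosophila S2 cells stably expressing Gal4-DBD/mouse RORγ fusion under metallothionein promoter plus UAS-luciferase; compound 1 h, then 700 uM CuSO4 induction for 20 h at ambient temperature; inhibition read as reduced luminescence.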
Giardia killer: Small Molecules that selectively kill Giardia lamblia: qHTS; Giardia lamblia trophozoite viability; activity change, % at 7.66 µM, hits read low; actives 0.15% (n = 340,000); in the data active means activity change below about -80%; inconclusive means between about -30% and that limit;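 further: parasites exposed to compound for two days anaerobically before the ATP read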
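Giardia trophozoites, 100 cells per well, were exposed to compounds for 48 hrs at 37 deg C under anaerobic conditions; viability was then read as ATP content by bioluminescence after 15-30 min at room temperature.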
VP16 counter: VP16 counterscreen qHTS for inhibitors of ROR gamma transcriptional activity | actives 3.5% (n = 310,000) | Potency, µM (top dose mostly 53.6 µM), most hits filed as inhibitors | Drosophila S2 Gal4-VP16 UAS-luciferase, luminescence, 20 h;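 further: Gal4-VP16 expression switched on by copper sulfate through the metallothionein promoter; nearly all actives have a fitted effect of over 50% in size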
p53 reactivation: qHTS assay for re-activators of p53 using a Luc reporter | H1299 p53-A138V BP100-luciferase reporter, luminescence, 24 h | Potency, µM (series often up to 92.2 µM), most hits filed as activators | actives 0.063% (n = 320,000) | AID 504706, 2011; further: nearly all actives have a fitted effect of over 45% in size
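p53-null H1299 cells stably carrying temperature-sensitive p53-A138V and a BP100-luciferase reporter were pinned with compounds (4-point, 1:5 series) and held 24 hrs at 37 deg C. Luminescence was read 10 min after detection reagent.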
ELG1 DNA repair: qHTS screen for small molecules that inhibit ELG1-dependent DNA repair in human embryonic kidney (HEK293T) cells expressing luciferase-tagged ELG1. Potency, µM (titrated, usually from 46.1 µM), usual class: inhibitors. actives 2.3% (n = 330,000). AID 504467, 2011. HEK293T ELG1-luciferase reporter, luminescence, 16 h; DNA damage induced by 5-fluorouridine; further: nearly all actives have a fitted effect of over 55% in size
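Quantitative HTS, concentration-response format. 2,000 cells/well co-treated with 5-fluorouridine and compound, 16 hr in 5% CO2 at 37 °C; ONE-Glo luminescence read after 30 min.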
BRCA1 expr up: qHTS Assay to Identify Small Molecule Activators of BRCA1 Expression. AID 624202, 2012. actives 1.1% (n = 380,000). Potency, µM (titrated, usually from 46.1 µM), usual class: activators. MCF7-BRCA1-FFLuc reporter, luminescence, 48 h; response scale: scaled: vehicle 0%, 10 µM genistein 100%; further: nearly all actives have a fitted effect of over 80% in size
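MCF7 cells carrying a BRCA1-firefly luciferase reporter (2000 cells/well, phenol-red free MEM) were attached for 2 h at 37 °C, then given compounds for 48 h. Luminescence was read 15 min after luciferase reagent; activity normalized to genistein (10 microM) and DMSO.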
A number is an active result; . = inactive; ? = inconclusive; / = no result shown; [ ] = remark or other dose. Unless noted, the call rests on the fitted dose curve; in most records, active means well fitted curve in the direction sought with a large enough effect; inconclusive means small, poorly fitted or top-dose-only effect, or another doubt; inactive means no such curve, though single readings can be large; an effect the other way counts as inactive or inconclusive.

SMILES	RORg inh	Giardia killer	VP16 counter	p53 reactivation	ELG1 DNA repair	BRCA1 expr up
CS(=O)c1ccccc1O (stereo not given)	11µM	.	.	.	.	.
N#Cc1cc(N2CCOCC2)nc2ccccc12	.	.	.	.	.	.
COc1ccc(C(=O)NCc2ccc3c(c2)cc(C)n3C)cc1OC	.	.	.	.	?	.
CN(C(=O)C1CCOC1)c1nnc(-c2ccccn2)s1 (stereo not given)	.	.	.	?	?	?
CCCn1c(NCc2cc(OC)ccc2OC)nc2ccccc21	5µM	.	11µM	.	?	.
COc1ccc(/C=C(\NC(=O)c2cccs2)C(=O)Nc2cccc3ccccc23)cc1OC	.	.	.	.	?	.
Cc1ccc(-c2cn3cccnc3n2)cc1NC(=O)c1c(-c2ccccc2Cl)noc1C	.	.	.	.	?	.
Cc1nc(-c2cn[nH]c2)c2cc(C)oc2n1	.	.	.	.	.	.
COc1ccc(-c2nc(CS(=O)CC(=O)NCc3ccc4c(c3)OCO4)c(C)o2)cc1OC (stereo not given)	?	.	.	.	14.6µM	.
CC(NC(=O)OCc1ccccc1)C(=O)Oc1cc2oc(=O)cc(-c3ccccc3)c2cc1Cl (stereo not given)	.	.	.	.	21µM	.
Cn1c(COc2ccccc2)nnc1SCCSc1nnc(COc2ccccc2)n1C	.	.	.	.	.	.
Cc1ccc(-c2c(=O)n(OCc3ccccn3)c3ccccc3[n+]2[O-])cc1	.	/	.	.	?	/
C=CCn1c(C)cc(C2=NNC(=NC(C)(C)C)SC2)c1C	11.2µM	?	10µM	.	?	.
CC(NCC(O)COCCC12CC3CC(CC(C3)C1)C2)c1ccccc1 (stereo not given)	13µM	.	?	.	.	.
CC12CC(c3ccccc3O1)N(C(=O)c1ccco1)C(=S)N2c1ccc(F)cc1 (stereo not given)	10µM	.	?	.	.	.
CC1(C)OCC(N)(CO)CO1	/	/	/	/	/	.
COc1ccc(-c2cn3cccc(C)c3n2)cc1Br	.	.	.	?	?	3.55µM
Cc1ccc2nc(-c3cccc(Br)c3)cc(C(=O)NC3=NCCS3)c2c1	2.5µM	.	4.5µM	.	21µM	.
Cc1cccc(OC(=O)CN2C(=O)C3C4CCC(C4)C3C2=O)c1C (stereo not given)	.	.	.	.	.	.
Cc1ccc(NC2=C(Cl)C(=O)c3ccccc3C2=O)cc1	?	.	?	5µM	?	.
CC(C)(C)NC(=O)COC(=O)c1snc(C(=O)NC2CCCCC2)c1N	.	.	5.62µM	.	?	.
CC(=O)OCC(=O)[C@@]12OC3(CCCC3)OC1CC1C3CCC4=CC(=O)C=C[C@@]4(C)[C@]3(F)C(O)C[C@]12C (stereo not given in full)	3.5µM	/	.	/	/	/
CCOc1cc(CNCc2ccccc2)ccc1OCc1ccc(Cl)cc1	?	.	.	.	?	.
CC(=O)Nc1ccc(C(=O)CSc2nnc(-c3ccccc3F)n2CCc2ccccc2)cc1	/	.	/	/	/	.
Cc1cnc(-c2nnc(N(C)C(=O)C3CCOC3)s2)cn1 (stereo not given)	.	.	.	?	?	7.9µM
CC1=CC(C)(C)NC(=S)N1c1ccc(C)c(C)c1	0.56µM	.	4.5µM	.	?	.
